High-throughput results: PubChem BioAssay, National Center for Advancing Translational Sciences (NCATS)
FBPA Giardia inh: blocks Giardia fructose-bisphosphate aldolase activity; purified Giardia FBPA; Potency, µM (titrated, usually from 59.6 µM), without a hit: top-dose activity, negative = inhibition, usual class: inhibitors; 290,000 tested, 0.71% active; also: potency is read from the fitted curve at half-maximal effect; % is scaled to controls: 0 for no effect and ±100 for the full control effect; nearly all actives have a fitted effect of over 55% in size
Target sequence (A8B2U2 whole entry, looked up): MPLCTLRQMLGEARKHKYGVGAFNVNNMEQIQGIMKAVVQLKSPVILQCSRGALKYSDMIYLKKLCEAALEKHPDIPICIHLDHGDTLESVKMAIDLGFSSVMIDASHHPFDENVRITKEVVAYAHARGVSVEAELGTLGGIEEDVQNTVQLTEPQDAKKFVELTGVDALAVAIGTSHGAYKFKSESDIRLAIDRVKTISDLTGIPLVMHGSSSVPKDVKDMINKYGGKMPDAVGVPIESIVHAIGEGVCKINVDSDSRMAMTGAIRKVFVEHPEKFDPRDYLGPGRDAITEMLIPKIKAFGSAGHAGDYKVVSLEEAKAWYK
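40 nM FBPA preincubated 10 min at RT with compound (up to 57.5 uM final), then substrate plus GAPDH/TPI/NAD/arsenate coupling and diaphorase/resazurin added. Fluorescence read after 20 min at RT, 525/598 nm.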
LmPK inhibitor: LmPK (Leishmania mexicana) enzyme inhibition; Q27686; 290,000 tested, 0.37% active; Potency, µM (series often up to 57.5 µM), for the others: at the highest dose activity change, negative = inhibition, actives largely listed as inhibitors; purified LmPK, Kinase-Glo ATP luminescence, 1 h; AID 1721; also: potency is read from the fitted curve at half-maximal effect; % is scaled to controls: 0 for no effect and ±100 for the full control effect
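qHTS format; LmPK 0.1 nM; substrates PEP 0.5 mM and ADP 0.1 mM. One-hour room-temperature incubation, then coupled luciferase luminescence; 0.5 nM enzyme wells mark activation.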
Shiga inhibitor: Shiga toxin inhibition. 290,000 tested, 9.2% active. inhibition, % at 38.7 µM. Vero cells, Shiga toxin protein synthesis inhibition reporter. AID 2315; in the data active = inhibition mostly above about 28%, no sharp cut-off; inactive = mostly below about 43%; also: 0% is about no effect
Sm TGR inh: blocks Schistosoma mansoni thioredoxin glutathione reductase. purified TGR, DTNB reduction, TNB absorbance 405 nm. Q962Y6. 360,000 tested, 3% active. Potency, µM (doses to about 114 µM), for the others: at the top dose activity change, negative = inhibition, actives largely listed as inhibitors; also: potency is read from the fitted curve at half-maximal effect; % is scaled to controls: 0 for no effect and ±100 for the full control effect; nearly all actives have a fitted effect of over 60% in size
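TGR 20 nM + NADPH 100 uM (dispensed conc.), cpd preinc 15 min RT; start with NADPH (500 uM addition) then DTNB (15 mM addition). Kinetic TNB absorbance, 405 nm filter. Four-parameter Hill fit across titration.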
TbPYK inhibitor: T. brucei pyruvate kinase inhibition | TbPYK enzyme, Kinase-Glo Plus ATP luminescence, 45 min | Potency, µM (highest dose often 76.8 µM), for inactives: at the highest dose activity, negative = inhibition, actives largely listed as inhibitors | 410,000 tested, 0.12% active | AID 624173; also: potency is read from the fitted curve at half-maximal effect; % is scaled to controls: 0 for no effect and ±100 for the full control effect; nearly all actives have a fitted effect of over 50% in size
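Assay buffer: 50 mM TEA pH 7.2, 100 mM KCl, 10 mM MgCl2, 0.05% BSA, 0.01% Tween-20. Pyruvate kinase from T. brucei plus substrate met compound, then ADP (130 uM final). Luminescence was read post 45 min RT.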
Cycloheximide cs: counter-screen for Shiga toxin inhibitors: cycloheximide protein synthesis inhibition; max response, %; cell reporter, cycloheximide protein synthesis inhibition counterscreen; 300,000 tested, 12% active; in the data active = max response mostly above about 13%, no sharp cut-off; inactive = mostly below about 14%; also: read at 38.3 µM for the half of the compounds with a filed dose; 0% is about no effect
Starred values were filed as active, the others as inactive; ? = inconclusive; / = not tested or not shown; [ ] = dose if it differs, or a comment. The sample as a whole holds a higher share of hits than the screen did. Unless noted, calls follow the shape of the dose curve; as a rule, active = well fitted curve in the direction sought with a large enough effect; inconclusive = small, poorly fitted or top-dose-only effect, or another doubt; inactive = no such curve, though single readings can be large; an effect the other way counts as inactive or inconclusive.

SMILES | FBPA Giardia inh | LmPK inhibitor | Shiga inhibitor | Sm TGR inh | TbPYK inhibitor | Cycloheximide cs
O=S(=O)(Cc1cc(-c2ccccc2Cl)no1)c1ccccc1 | -7.3% | 0.9% | 121.0* | 8.1% | 1.0% | 37.5*
CCCCCCCCN1C(=O)[C@H](CC(=O)N2CCN(C(=O)c3ccco3)CC2)C[C@@]2(C(=O)OCC)CCCC=C12 | / | / | / | / | 5.8% | /
O=C(O)[C@H](Cc1ccccc1)Nc1ccc([N+](=O)[O-])cn1 | -0.7% | 3.7% | -2.3 | -8.9% | 0.1% | -0.8
O=C(Nc1cccc(Cl)c1)c1ccccc1 | / | / | / | -1.5% | 1.2% | /
CCOC(=O)C1(Cc2ccc(OC)cc2)CCN(C(=O)[C@@H]2CCCN2C(C)=O)CC1 | 6.6% | 2.9% | 18.9 | -10.8% | -5.2% | 15.2
Cc1ccc(-c2nc(-c3ccc(Cl)cc3)sc2CC(=O)O)c(C)c1 | 17.1% | -2.4% | 6.7 | -11.2% | 0.2% | 28.5*
CNC(=O)ON(C(=O)NC)C1N(C)C(=S)SC1(C)C (stereo not drawn) | 6.6% | 4.0% | 21.9 | -2.7% | -1.0% | 13.2*
O=C(Nc1ccc(Br)cc1)N1C[C@H]2C[C@@H](C1)c1cccc(=O)n1C2 | -2.2% | -8.3% | -7.6 | -5.4% | -2.7% | -2.0
O=C(NCC1CCCO1)c1nn2c(C(F)(F)F)cc(-c3ccc(Br)o3)nc2c1Br (stereo not drawn) | -0.8% | -1.1% | -13.8 | 15.8µM* | 1.5% | -4.5
Cc1cc(SCc2ccc(Cl)cc2)nc(=O)[nH]1 | / | -6.7% | 8.0 | 3.6% | -1.1% | 15.8*
O=C(Nc1cccc(N2C(=O)C=CC2=O)c1)c1cccs1 | / | / | / | 0.398µM* | / | /
CC1CCC2(CC1)NC(=O)N(CC(=O)Nc1ccc(F)cc1)C2=O (stereo not drawn) | / | / | / | -13.9% | -8.6% | /
COc1ccc(CCNC(=O)c2cc(-c3ccc(Cl)cc3)on2)cc1OC | / | / | / | -0.2% | -0.3% | /
Cn1cc(CCC(=O)N2CCCC(C(=O)c3cccc4ccccc34)C2)cn1 (stereo not drawn) | 4.7% | -4.6% | 20.8 | -25.5%[57.1 µM] | 0.5% | 35.7*
COc1cc(OC)cc(C(=O)Nc2cc(C)on2)c1 | -1.0% | -10.6% | 15.2 | -0.1% | 0.1% | -2.6
CNC(=S)NCCc1ccccc1 | 4.9% | -8.5% | 33.8 | 9.6% | -2.2% | -2.0
COCCNC(=O)COc1ccc(Br)cc1Cl | 3.7% | -3.2% | 41.7 | -15.9% | -7.3% | 32.5*
COc1ccc(NC(=O)CN(C)S(=O)(=O)c2ccc(Br)s2)cc1 | -6.2% | -3.3% | 23.5 | -6.7% | -1.4% | 9.8
O=C(c1cn(CCOc2ccccc2F)c2ccccc12)C1CCCCC1 | / | / | / | 1.9% | -2.1% | /
CC1=NN(c2ccccc2)C(=O)C1/C=C1\NC(=S)NC1=O (stereo not drawn) | -7.3% | -7.2% | 20.4 | -2.4% | -1.7% | -3.2
Cc1ccc(SCCCCN2CCOCC2)cc1 | ? | -18.8% | 16.9 | -1.1% | -13.1% | 6.9*
C[C@@H]1[C@@H](Sc2ccccc2)CC(=O)O[C@@H]1c1ccc(-c2ccccc2)cc1 | 1.0% | / | 81.8* | / | -0.7% | 63.1*
Cc1cccc(Nc2nc(N)nc(CCl)n2)c1C | 0.0% | 1.8% | 58.6* | -5.5% | 3.7% | 53.2*
O=c1oc2ccc3ccccc3c2cc1-c1nnc(Nc2ccc(F)cc2)s1 | / | / | / | -0.1% | 2.7% | /
O=C(c1ccc(Oc2ccccc2)cc1)c1nc2c(n1O)CCCC2 | -2.7% | -3.7% | 46.5 | 9.9% | -0.3% | 21.1*
O=S1(=O)C[C@H](N2CCC(Cc3ccccc3)CC2)[C@@H](COCc2ccccc2)N1 | / | / | / | / | 3.6% | /
C/C(=N\N=C\c1ccc(N(C)C)cc1)c1cccc([N+](=O)[O-])c1 | -7.5% | -9.4% | 49.9* | 0.6% | -12.8% | 37.2*
COc1cccc(C(c2sc3nc(-c4ccco4)nn3c2O)N2CCC3(CC2)OCCO3)c1 (stereo not drawn) | / | / | / | -14.8% | -10.8% | /
COc1cc(NS(=O)(=O)c2cc(Br)cc3c2N(C(C)=O)C(C)C3)cc(OC)c1 (stereo not drawn) | / | / | / | 3.6% | -0.7% | /
CC1CCC2(CC1)NC(=O)N(CC(=O)NCc1ccc(F)cc1)C2=O (stereo not drawn) | / | / | / | -6.7% | -8.1% | /
